Compounds without any hit were thinned out: in the full panel of roughly 83,000, 20% have a hit.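 Treatment: one concentration, 48 hours, 96-well format. Scoring: percent growth, with anything below 10 considered active.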 Activity calls are given as the source filed them.

For this experiment, the system named is HOP-62 NSCLC. The experiment is described as follows: NCI-60 one-dose screen, 48 h (100 = growth as untreated, 0 = no growth, -100 = all killed). The conditions noted are these: 10 µM. The protocol: Growth inhibition of the HOP-62 human Non-Small Cell Lung tumor cell line is measured as a screen for anti-cancer activity. Cells are grown in 96 well plates and exposed to the test compound for 48 hours. Compounds are tested at a single concentration, which is 10^-5 M for most compounds. The reported endpoint is percent growth (GI% or GIPRCNT), where numbers from 0 - 100% represent growth inhibition, and numbers from -100% - 0 represent cell death. For example, a value of 40 represents 60% growth inhibition. A value of 0 means no net growth occurred over the course of the experiment. A value of -40 indicates 40% of cells at the beginning of the experiment died by the end of the experiment. A value of -100 means all cells are dead at the end of the experiment.
NCI-60 Human Tumor Cell Lines Screen was performed using the standard one-dose NCI protocol, which is described in more detail at https://dtp.cancer.gov/discovery_development/nci-60/default.htm.
Compounds with GIPRCNT values below 10 were considered active. Activity score was based on GIPRCNT using the following formula: […]
Score is 0 for GIPRCNT values of 100 or above, 50 for GIPRCNT values of 0, and 100 for GIPRCNT values of -100.
`O=c1c(Br)ccc(Br)cc1Br`: the growth is 15.2% (inactive).
With `COc1cc2cc(Oc3ccc(NC(=O)Nc4cccc(C(F)(F)F)c4)cc3)c(C)nc2cc1OC`, the growth is 25% (inactive).
Under `COc1cccc(-c2nc3sccn3c2-c2cccc(S(C)(=O)=O)c2)c1` stands 105% (inactive).
For the compound `COc1cc2cc(Oc3ccc(NC(=O)Nc4ccc(Cl)c(C(F)(F)F)c4)cc3)c(C)nc2cc1OC`, the growth is -50.9% (active).
Under `CCn1c(SC/C(=N/O)c2ccccc2)nnc1-c1ccccc1` stands 111% (inactive); under `COc1cc(N)c2ncccc2c1SC`, 107% (inactive).
Take `Clc1nc2ccc(Br)cc2cc1-c1nc2ccccc2[nH]1`: the growth was 81.3% (inactive).
As for `Nc1ncnc2c1ncn2C1(CO)OCC(O)C(O)C1O` (stereo not given), the figure is 91.4% (inactive); as for `COc1cc(/C=C2\CCCC3C2=Nc2ccccc2NC3c2cc(OC)c(OC)c(OC)c2)cc(OC)c1OC` (stereo not given), -3.43% (active).
In the case of `CCOC(=O)C(C)(c1ccccc1)c1ccccc1`, the growth is 95% (inactive).
Regarding `Cc1c(C(N)=O)sc2c1c(=O)n(Cc1ccccc1)c1nnc(-c3ccc(Br)cc3)n21`, the growth is 37.7% (inactive).
`O=C(O)Cc1ccc(O)c(O)c1`: the growth was 99.3% (inactive).
As to `CCCN1CN2C(=O)N3CN(CCC)CN4C(=S)N(C1)C2C34` (stereo not given), the growth was 84.7% (inactive).
As for `C=CCN(CC=C)C(=O)[C@H](CC)[C@@H]1CC[C@@H](C)[C@@H]([C@H](C)[C@@H](O)[C@@H](C)C(=O)[C@H](CC)C2O[C@]3(C=CC(=O)[C@]4(CC[C@@](C)([C@H]5CC[C@](O)(CC)[C@H](C)O5)O4)O3)[C@H](C)C[C@@H]2C)O1` (stereo not given in full), the figure is 31.4% (inactive); as for `CCOC(=O)C1=CSC2=NC3=C(CCC/C3=C\c3cc(OC)c(OC)c(OC)c3)C(c3cc(OC)c(OC)c(OC)c3)N12` (stereo not given), 74.5% (inactive); as for `C1CN(CC2CCC(CN3CCOCC3)O2)CCO1` (stereo not given), 95.1% (inactive).
As for `O=C(CCCSc1nc(-c2ccc(Cl)cc2)cc(-c2ccc(Cl)cc2)n1)NO`, the figure is 15.4% (inactive); as for `CCOc1ccccc1/C=N/N1CCCCCC1`, 97.3% (inactive); as for `COc1cc2cc(Oc3ccc(NC(=O)c4cc(C(F)(F)F)cc(C(F)(F)F)c4)cc3)c(C)nc2cc1OC`, 84.7% (inactive).
On to `COc1ccc(C(=O)N/N=C/c2cc(C(F)(F)F)ccc2Cl)cc1`, for which the growth was 107% (inactive).
As for `Cc1cc(Cl)ccc1Nc1nc(C(F)(F)F)ccc1C(=O)N/N=C/c1cccc(O)c1`, the figure is 44.2% (inactive); as for `O=C1c2ccccc2C(=O)c2c1ccc(C(Br)Br)c2Cl`, 96% (inactive); as for `O=C(CN1CCN(C(=O)c2ccccc2)CC1)Nc1ccccc1SCc1ccccc1`, 89.6% (inactive).
For `Cc1ccc(C(SCC(N)C(=O)O)(c2ccc(C)cc2)c2ccc(C)cc2)cc1` (stereo not given), the growth is -48.3% (active).
In the case of `O=C(NCCCNS(=O)(=O)c1ccc(Cl)cc1)Nc1ccc(-n2cc(-c3ccncc3)c(-c3ccc(Cl)c(O)c3)n2)cc1`, the growth was 76.4% (inactive).
Take `O=C1C=C(Nc2cccc(Br)c2)c2ccccc2C1=O`: the growth is 41.9% (inactive).
As for `COc1ccc(Cl)cc1Nc1nc(C(F)(F)F)ccc1C(=O)N/N=C/c1ccc(Cl)cc1`, the figure is 44.8% (inactive).
For the compound `Nc1cc(-c2ccc(Cl)cc2)nn1-c1nc2ccccc2nc1Cc1ccccc1`, the growth was 88.8% (inactive).
As for `CCN(CC)CCCC(C)N=C(C1=C(C(=NC(C)CCCN(CC)CC)c2cccc(OC)c2)C(=O)NC1=O)c1cccc(OC)c1` (stereo not given), the figure is -57.5% (active).
In the case of `Brc1ccc2c(c1)-c1ccccc1C1=NCCN12`, the growth is -24.3% (active).
Under `OCC1OC(n2ccc3c(NO)ncnc32)C(O)C1O` (stereo not given) stands -21.6% (active); under `Cc1ccc(C(=O)C2C(=O)C3CCC2C3)cc1` (stereo not given), 99.6% (inactive); under `CC1C(=NC(=O)c2cnccn2)C(C)C(c2ccc(Cl)cc2)NC1c1ccncc1` (stereo not given), 97.7% (inactive).
Under `CN(C)CCOc1ccc(-c2nc3sccn3c2-c2ccnc(S(C)(=O)=O)n2)cc1` stands 87.5% (inactive); under `CCOC(=O)CN(c1sc(C)c(C)c1C(=O)OCC)S(=O)(=O)c1ccc(C)cc1`, 94.1% (inactive); under `CN1CCN(CCCn2c(=O)c3sc4ncccc4c3n3nnc(-c4ccccc4)c23)CC1`, 21.7% (inactive).
Consider `CCOC(=O)c1cc(C(=O)c2ccc(F)cc2F)n2ccccc12`, for which the growth is 88.6% (inactive).
For `COc1ccc2c(c1)OC(N)=C(C#N)C2c1cc(OC)c(OC)c(OC)c1` (stereo not given), the growth is 38.9% (inactive).
Consider `Cc1cc(CCNC=O)c(C)c2c1sc1ccccc12`, for which the growth was 86.2% (inactive).
Regarding `COc1cc(/C=C/c2cc(/C=C/c3ccc(O)c(OC)c3)n(C(=O)Nc3ccc(C)cc3)n2)ccc1O`, the growth was 11.6% (inactive).

Source of the values: PubChem BioAssay (NCI).
